Source: PubChem
A selection: hits, their analogues and other compounds. The true share with any hit is near 2.8%.
LGR2 inh – inhibitors of bursicon-induced Drosophila LGR2 receptor cAMP signaling | HEK293 LGR2, CRE-luciferase, bursicon-stimulated, 4 h | inhibition, % at 9.99 µM | 380,000 compounds, 0.35% hits | AID 720647;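 active means drop in luminescence signal, shown as inhibition above about 50% in the replicate tests, limit read from the data, passing the limit was not always enough; inconclusive means probably only some replicates passing the limit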;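 further: agonist challenge used bursicon conditioned medium at about half maximal strength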
TROY signal inh – TROY signaling inhibition. inhibition, % at 10 µM. AID 1347056. Q293 LMP1-TROYcd NF-kB luciferase reporter, 4 h. 360,000 compounds, 0.98% hits;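 active means compounds whose plate-normalised and pattern-corrected inhibition of the luciferase reporter signal at the single screening dose is 50% or more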
PAX8 reporter – inhibitors of PAX8 transcriptional activity in RMG-I cells | RMG-I TPO-luciferase reporter, SteadyGlo, 24 h | inhibition, % at 12.6 µM | 360,000 compounds, 1.2% hits | AID 652154;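 active means mean replicate inhibition at least 60% with every replicate also reaching 60%; inconclusive means only one of the two criteria is met; inactive means mean below 60% and not all replicates reaching 60%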;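 further: luciferase light reporting Pax8 driven TPO promoter activity; plate controls were median of neutral control wells for no effect and mitoxantrone controls for full effect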
TWEAK Fn14 block – blocks TWEAK-Fn14 interaction in a reporter cell assay; inhibition, % at 10 µM; 360,000 compounds, 2% hits; TWEAK-stimulated Fn14 reporter cells, luciferase luminescence, 8 h; AID 1159606; in the data active means inhibition above about 50%
EWS-Fli inh – blocks EWS/Fli oncoprotein-driven transcription; A673 NR0B1-luciferase reporter, viability-normalised; inhibition, % at 12.6 µM; AID 651661; 350,000 compounds, 0.67% hits;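 active means mean inhibition of at least 50% after viability correction, with every replicate also passing that limit; inconclusive means mean reaches 50% but only one of two replicates passes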;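 further: firefly luciferase signal divided by Alamar Blue viability fluorescence both relative to DMSO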
Numbers without * were called inactive; ? = inconclusive; / = not tested or not shown.

SMILES	LGR2 inh	TROY signal inh	PAX8 reporter	TWEAK Fn14 block	EWS-Fli inh
Cc1ccc(S(=O)(=O)NCC[C@H]2CC[C@@H](NC(=O)c3cccnc3)[C@@H](CO)O2)cc1	12	/	-11	/	0
C[C@@H]1CN([C@H](C)CO)C(=O)c2cccc(NC(=O)NC3CCCCC3)c2O[C@@H]1CN(C)CC1CC1	-4	/	-38	/	-4
Cc1cccc(C(=O)OC2CCOC2=O)c1O (configuration not stated)	-16	-25	-8	89*	0
Oc1ccc(Cl)cc1Cc1cc(Cl)ccc1O	/	54*	-1	54*	8
Cc1cccc(-n2c(SCC(N)=O)nc3c(c2=O)C2(CCCC2)Cc2ccccc2-3)c1	14	50*	/	33	/
O=C1/C(=C/c2ccccc2)SC(=S)N1CC(=O)N1CCCCC1c1cccnc1 (configuration not stated)	7	5	90*	-11	/
NC(=O)/C=C/C(=O)Nc1ccc(Cl)cc1	4	3	28	2	1
CC1(C)OC2C(CO)OC(n3cnc4c(=S)nc(N)[nH]c43)C2O1 (configuration not stated)	/	11	/	7	/
Cc1cc(C=C2C(=O)c3ccccc3C2=O)c(C)n1C	-37	46	4	29	/
C[C@@H]1CCCCO[C@H](CN(C)Cc2ccccc2)[C@@H](C)CN([C@@H](C)CO)C(=O)c2cc(NS(=O)(=O)c3ccccc3)ccc2O1	11	/	-5	/	-3
C[C@H]1CCCCO[C@H](CN(C)C(=O)Nc2ccc(C(F)(F)F)cc2)[C@@H](C)CN([C@@H](C)CO)C(=O)c2cc(NS(=O)(=O)c3cccs3)ccc2O1	5	/	79*	/	20
O=[N+]([O-])c1cc(Cl)c2cccnc2c1O	18	-2	-22	0	-12
COC(=O)c1ccc([C@@H]2C=C(C(=O)NCc3ccccc3)O[C@H](OCCCCO)C2)cc1	/	/	3	/	-9
COc1cccc(-c2nc(CS(=O)(=O)CC(=O)NCCCN3CC(C)CC(C)C3)c(C)o2)c1 (configuration not stated)	10	-19	118*	-2	0
CO[C@@H]1CN(C)C(=O)c2ccc(NC(=O)C3CCCC3)cc2OC[C@H](C)N(C(C)=O)C[C@@H]1C	5	/	-5	/	4
Cc1ccc2c(Cl)c(C(=O)Nc3cccnc3)sc2c1	-5	-20	11	58*	/
COc1ccccc1-c1nc(C(=O)NCC2CCCO2)cc2c1[nH]c1ccccc12 (configuration not stated)	/	3	/	24	/
COc1ccccc1S(=O)(=O)N[C@H]1CC[C@H](CCNC(=O)C2CCCC2)O[C@H]1CO	-2	/	-20	/	4
CCCNC(=O)N1C[C@@H](O)COC[C@H]2O[C@H](CC(=O)NCc3ccncn3)CC[C@@H]21	-1	/	-5	/	10
Brc1ccc(-c2ccccc2)cc1	-6	-2	/	-6	-8
CNC(=O)c1nnsc1S(=O)c1ccc(Cl)cc1 (configuration not stated)	102*	60*	56	63*	-11
C[C@@H]1CN([C@H](C)CO)C(=O)c2c(c3ccccc3n2C)-c2ccccc2CO[C@H]1CN(C)C(=O)N[C@H](C)c1ccccc1	-2	/	-19	/	1
CCCC#Cc1ccc2c(c1)O[C@H](CN(C)C(=O)C1CCCCC1)[C@@H](C)CN([C@@H](C)CO)S2(=O)=O	12	/	/	/	33
C[C@H]1CCCCO[C@H](CN(C)S(=O)(=O)c2cn(C)cn2)[C@@H](C)CN([C@@H](C)CO)C(=O)c2cc(NC(=O)c3ccccc3)ccc2O1	0	/	8	/	-10
NC(=S)n1[nH]c(-c2ccc([N+](=O)[O-])cc2)c(N=Nc2cccc(Cl)c2)c1=O	31	56*	-4	72*	44
SMILES	LGR2 inh	TROY signal inh	PAX8 reporter	TWEAK Fn14 block	EWS-Fli inh
CC(=O)Nc1ccc(S(=O)(=O)N2CCN(c3cc4c(cc3[N+](=O)[O-])n(C)c(=O)n4C)CC2)cc1	-2	21	/	1	/
COc1ccc(C(=O)NNC(=O)c2ccccn2)cc1	/	87*	104*	102*	62*
C[C@H]1CN([C@@H](C)CO)C(=O)c2cccc(NC(=O)C3CCOCC3)c2O[C@@H]1CN(C)Cc1ccc(-c2ccccc2)cc1	28	/	-3	/	1
Cc1cccc(C)c1OCCNC(=O)C(=O)NCc1ccco1	33	14	7	16	56*
COc1ccc(N/C(N)=N/c2nc(CSc3nnc(C)s3)cc(=O)[nH]2)cc1	24	-1	16	17	37
O=C(N[C@H]1CC[C@@H](CCn2cc(-c3cccnc3)nn2)O[C@@H]1CO)c1ccccc1F	10	/	-12	/	6
COc1ccc(CNC(=O)C2CC(=O)N(c3ccc(OCC(=O)N4CCCCC4)cc3)C2)cc1 (configuration not stated)	/	58*	/	13	/
C=CCNc1ncnc2ccccc12	/	50*	/	41	/
Cc1noc(C)c1NC(=O)N(C)C[C@H]1Oc2c(NS(=O)(=O)c3c(C)noc3C)cccc2C(=O)N([C@H](C)CO)C[C@H]1C	7	/	/	/	-5
N#C/C(=C/c1ccc(-c2ccccc2)o1)c1nc(-c2cccs2)cs1	-10	-67	17	-12	83*
CCn1c(O)c(N=NC(=O)CNC(=O)Cc2ccccc2)c2ccccc21	1	0	22	0	6
Cc1c(C(=O)NCC2COc3ccccc3O2)oc2ccc(S(=O)(=O)N3CC(C)CC(C)C3)cc12 (configuration not stated)	10	4	/	5	/
COc1cc(/C=N/NC(=O)c2nc(-c3ccccc3)n(-c3ccccc3)n2)ccc1O	3	8	7	7	/
COc1ccc(CCNC(=O)COC(=O)C23CC4CC(CC(Br)(C4)C2)C3)cc1	/	11	9	70*	-4
CCCOc1ccc2[nH]c(C(=O)N/N=C/c3cc(OC)c(OC)c(OC)c3)cc2c1	-4	2	91*	0	-7
COc1cccc(N2CCN(C(=O)c3ccc(CS(=O)c4ccccc4Cl)o3)CC2)c1 (configuration not stated)	-5	6	93*	49	51*
Cc1cc(C)c(C)c(S(=O)(=O)N2CCN(c3ncnc4ccccc34)CC2)c1C	79*	58*	53	93*	23
CN1C/C(=C/c2ccccc2[N+](=O)[O-])C(=O)/C(=C\c2ccccc2[N+](=O)[O-])C1	-45	9	/	22	72*
O=C(CSc1nnc2ccccn12)NC(=O)Cc1ccccc1	11	0	12	52*	5
COc1cccc(/C=N/NC(=S)Nc2cccc(C(=O)O)c2)c1O	66*	-34	12	-1	61*
